Measured values as given in PubChem BioAssay.
Values without a mark were called inactive. The source made the active and inactive calls.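 How the source made its calls: active means inhibition above the hit cutoff set in the earlier primary screen (cut at about 27% in these data); inactive means the rest.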

What follows are molecules tested against Protein phosphatase methylesterase 1 (Homo sapiens) (UniProt Q9Y570) (assay: human PME-1 methylesterase inhibition confirmation – biochemical, fluorescence polarization, FP-Rh probe, triplicate (AID 2171;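 further: 0% = enzyme with DMSO and 100% = wells lacking PME-1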)). Conditions: recombinant PME-1, FP-Rh probe fluorescence polarization; at 5.9 µM; stronger effect = higher value.
Sequence of Protein phosphatase methylesterase 1 (Homo sapiens) (Q9Y570 whole entry, looked up): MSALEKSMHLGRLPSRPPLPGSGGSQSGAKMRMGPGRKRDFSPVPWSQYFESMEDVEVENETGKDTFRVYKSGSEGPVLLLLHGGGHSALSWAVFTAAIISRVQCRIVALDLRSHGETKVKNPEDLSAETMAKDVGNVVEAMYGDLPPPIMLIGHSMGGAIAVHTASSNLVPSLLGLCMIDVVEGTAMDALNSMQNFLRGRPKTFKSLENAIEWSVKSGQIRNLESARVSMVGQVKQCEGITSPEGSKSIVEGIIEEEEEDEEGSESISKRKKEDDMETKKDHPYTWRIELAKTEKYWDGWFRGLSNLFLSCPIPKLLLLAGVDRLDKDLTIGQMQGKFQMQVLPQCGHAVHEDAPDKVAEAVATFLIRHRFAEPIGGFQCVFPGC

| Compound | inhibition |
| --- | --- |
| Cc1cc(-c2nnc(SCC(=O)Nc3nc(-c4ccc(Cl)cc4)cs3)o2)no1 | -22.5% |
| Clc1ccc2[nH]c3c(c2c1)CCc1cn[nH]c1-3 | 21.1% |
| O=C1c2c(O)cccc2Cc2cccc(O)c21 | 23.4% |
| Nc1nonc1-n1nnc(C(=O)N/N=C/c2c[nH]c3ccccc23)c1-c1ccccc1 | 25.4% |
| N#Cc1c(N)nc2c3c(sc(=N)c2c1N)NC(=O)CC3c1c(F)cccc1Cl (stereo unspecified) | 38.2% (active) |
| CCOc1ccc(N=Nc2c(=O)[nH]n3c(=O)c4c([nH]c23)CCCC4)cc1 | 24.8% |
| Cc1cc(C)c2c(N)c(-c3nc4ccccc4[nH]3)sc2n1 | 3.16% |
| CNc1ccc2c3c(cccc13)C(=O)N(C)C2=O | 71.2% (active) |
| CCc1ccc2[nH]c(O)c(N=NC3=NC(=O)CS3)c2c1 | 44% (active) |
| CCc1cc(/C(Cc2ccc3ccccc3n2)=N\O)c(O)cc1O | 30.8% (active) |
| CC(C)N(C(=O)Nc1ccc2nsnc2c1)C(C)C | 20.8% |
| CS(=O)(=O)N1N=C(c2ccccc2)CC1c1ccc2c(c1)OCO2 (stereo unspecified) | -54.8% |
| N#CCC(=O)Nc1ccc(C(=O)OCc2ccccc2Oc2ccccc2)cc1 | -74.3% |
| CCN(c1ccccc1)S(=O)(=O)c1ccc(OC)c(NC(=O)CNCCc2ccccc2)c1 | 19.9% |
| O=[N+]([O-])c1cc(Br)c(O)c(/C=N/Nc2nnnn2-c2cccc3ccccc23)c1 | 43.7% (active) |
| CSc1ccc(C2Nc3cccc4cccc(c34)N2)cc1 | 36.5% (active) |
